Experimental data: PubChem BioAssay (EPA / NIEHS)
Inconclusive results are not listed. Active and inactive are the calls of the source. Rule for the calls: active = hit-call score of the fitted dose curve at least 0.9, where 1 is the maximum; inconclusive = response in the unintended direction; inactive = score below 0.9.

test: ATG_M_19_TRANS: Attagene TRANS-FACTORIAL HepG2 Assay for M19 Transcription Factor (Internal Marker) (AID 2282974); details: HepG2 Attagene TRANS-FACTORIAL M19 internal marker reporter
Method: ATG_TRANS is a cell-based, multiplexed-readout assay that uses HepG2, a human liver cell line, with measurements taken at 24 hours after chemical dosing in a 24-well plate.ATG_M_19_TRANS is one of 30 assay component(s) measured or calculated from the ATG_TRANS assay. It is designed to make measurements of mRNA induction, a form of inducible reporter, as detected with fluorescence intensity signals by Reverse transcription polymerase chain reaction (RT-PCR) and Capillary electrophoresis technology.Data from the assay component ATG_M_19_TRANS was analyzed into 1 assay endpoint. This assay endpoint, ATG_M_19_TRANS, was analyzed in the positive analysis fitting direction relative to DMSO as the negative control and baseline of activity. Using a type of inducible reporter, measures of mRNA for gain-of-signal activity can be used to understand the background control at the transcription factor-level as they relate to the gene . Furthermore, this assay endpoint can be referred to as a secondary readout, because this assay has produced multiple assay endpoints where this one serves a background control function. To generalize the intended target to other relatable targets, this assay endpoint is annotated to the background measurement intended target family, where the subfamily is internal marker.
Human liver HepG2 cells are transiently transfected with multiple reporter transcription units (MRTUs) in 6-well plates using FuGene 6 reagent (Roche; 3 ml FuGene/1 mg DNA). The MRTU constructs are regulated by a cis-regulating element (promoter). […] A major difference between the CIS and TRANS system is that in CIS activities of endogenous TFs are measured, whereas the TRANS assay evaluates changes in activities of exogenous, chimeric NR-Gal4 proteins. […] At the end of 24 hour incubation, total RNA was isolated using TriZol reagent (Invitrogen). The isolated RNA is then reverse-transcribed using oligo(dT) primer and Mo-MLV reverse transcriptase (Invitrogen) with DNAse I (Ambion) treatment for 30 min. The one-tenth of the produced cDNA was amplified by PCR using Taq DNA polymerase (Invitrogen) and two reporter sequence-specific primers. The PCR products were fluorescently labeled by primer extension with 6-arboxyfluorescein (6-FAM) 5'-labeled reporter sequence-specific primer (2 min at 95 C, 20 s at 68 C and 10 min at 72 C) and these products were digested with 5U of HpaI (New England Biolabs) for 2h at 37 C. The fragments were purified using Qiaquick PCR columns (Qiagen), analyzed on an ABI 3130xL genetic analyzer (Applied Biosystems) with peak positions identified by using a set of X-rhodamine (ROX)-labeled MapMarker1000 molecular weight standards (BioVentures). The raw capillary electrophoresis data was processed using Attagraph software (Attagene).

Compound	outcome
O=C(Nc1ccccc1SSc1ccccc1NC(=O)c1ccccc1)c1ccccc1	inactive
CCOC(=O)N1CCC(=C2c3ccc(Cl)cc3CCc3cccnc32)CC1	inactive
C=COCCCC	inactive
O=C(/C=C/C=C/c1ccc2c(c1)OCO2)N1CCCCC1	inactive
CCCCCCCCCCOS(=O)(=O)O	inactive
C=CC(=O)NC(C)(C)CS(=O)(=O)O	inactive
CCCCCCCC/C=C\CCCCCCCC(=O)OCCO	inactive
O=C1c2cccc(O)c2C(=O)c2c(O)cc(CO)cc21	inactive
COCCCOCCCOC	inactive
COc1cc(NC(=O)CC(C)=O)c(OC)cc1Cl	inactive
OCCCS	inactive
N=c1ccn2c(n1)O[C@H]1[C@H](O)[C@@H](CO)O[C@H]12	inactive
Cc1c(C)c([N+](=O)[O-])c(C(C)(C)C)c([N+](=O)[O-])c1C	inactive
CC(=O)c1ccc[nH]1	inactive
CCCCCCCCO[C@@H]1O[C@H](CO)[C@@H](O)[C@H](O)[C@H]1O	inactive
Nc1ccc(N=Nc2ccccc2)c(N)n1	inactive
C=CC(=O)OCC(Br)CBr (stereo not given)	inactive
O=S(=O)(O)c1ccc2cc(O)c(S(=O)(=O)O)cc2c1	inactive
S=C(NC1CCCCC1)NC1CCCCC1	inactive
CCCCCCCC[N+](C)(CCCCCCCC)CCCCCCCC	inactive

Compound	outcome
O=[N+]([O-])C1(Br)COCOC1	inactive
CC(=O)OCC(C)OC(C)=O (stereo not given)	inactive
CC/C=C\CCOC(=O)CCCCC	inactive
O=C(O)CCCC[C@@H]1SC[C@@H]2NC(=O)N[C@@H]21	inactive
C=CC(C)(CCC=C(C)C)OC(=O)CC(C)C (stereo not given)	inactive
CCCCCCCCCCC=CC#N	inactive
O=C1c2ccccc2C(=O)C1c1nc2ccccc2c(Br)c1O	inactive
O=C(c1ccc(O)cc1)c1ccc(O)cc1O	inactive
CC1=CC[C@H]2C[C@@H]1C2(C)C	inactive
C=CC(=O)OCCOC1C2CCC1C1CC=CC12 (stereo not given)	inactive
CCOC(=O)c1ccc(N(C)C)cc1	inactive
C=C(C)[C@@H]1CCC2=CCC[C@@H](C)[C@]2(C)C1	inactive
CN1C(=O)N(C)C(O)C1O (stereo not given)	inactive
CC1OC1C1CCC2(C)OC2C1 (stereo not given)	inactive
C[C@]12C=CC(=O)C=C1CC[C@@H]1[C@@H]2[C@@H](O)C[C@@]2(C)[C@H]1CC[C@]2(O)C(=O)CO	inactive
C=CC(C)(CCC=C(C)C)OC(=O)C(C)C (stereo not given)	inactive
CC(C)=CCC/C(C)=C\C#N	inactive
CC(C)CC(O)Cc1ccccc1 (stereo not given)	inactive
CC(C)(Oc1ccc(C2CC2(Cl)Cl)cc1)C(=O)O (stereo not given)	inactive
CC(C)(c1cc(Br)c(OCCO)c(Br)c1)c1cc(Br)c(OCCO)c(Br)c1	inactive
